Source: PubChem BioAssay (NCI)
The panel holds about 83,000 compounds, 20% with a hit somewhere; the sample as a whole holds those more often.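 Interpretation: 100, growth as untreated; towards 0, rising growth inhibition; 0, no net growth; 0 to -100, cell death. Compounds scoring below 10 were considered active.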 Activity calls are given as the source filed them.

How the values were obtained:
Experiment in all cases: NCI-60 one-dose screen, 48 h (100 = growth as untreated, 0 = no growth, -100 = all killed)
Conditions in all cases: 10 µM unless noted
SR leukemia = tested on: SR leukemia
RPMI-8226 leukemia = tested on: RPMI-8226 leukemia
OVCAR-8 ovarian = tested on: OVCAR-8 ovarian
OVCAR-5 ovarian = tested on: OVCAR-5 ovarian
OVCAR-4 ovarian = tested on: OVCAR-4 ovarian
IGROV1 ovarian = tested on: IGROV1 ovarian
OVCAR-3 ovarian = tested on: OVCAR-3 ovarian
HS 578T breast = tested on: HS 578T breast
NCI/ADR-RES ovarian = tested on: NCI/ADR-RES ovarian
T-47D breast = tested on: T-47D breast
BT-549 breast = tested on: BT-549 breast
MDA-MB-435 melanoma = tested on: MDA-MB-435 melanoma
SW-620 colon = tested on: SW-620 colon
MCF7 breast = tested on: MCF7 breast
HCT-116 colon = tested on: HCT-116 colon
HCC-2998 colon = tested on: HCC-2998 colon
KM12 colon = tested on: KM12 colon
SK-OV-3 ovarian = tested on: SK-OV-3 ovarian

Measured: growth

O=C(OCC(O)C(=O)NC12CC3CC(CC(C3)C1)C2)c1cccc(Br)c1 (stereo not given)
inactive: SR leukemia 84.9% | RPMI-8226 leukemia 94.6% | OVCAR-8 ovarian 95.9% | OVCAR-5 ovarian 101% | OVCAR-4 ovarian 98.2% | IGROV1 ovarian 103% | OVCAR-3 ovarian 109% | HS 578T breast 95.7% | NCI/ADR-RES ovarian 101% | T-47D breast 93.2% | BT-549 breast 115% | MDA-MB-435 melanoma 97% | SW-620 colon 99.2% | MCF7 breast 91.7% | HCT-116 colon 99% | HCC-2998 colon 114% | KM12 colon 107%

COc1cccc(NC(=O)c2sc3nc(C)c(C(=O)c4ccccc4)cc3c2N)c1
inactive: SR leukemia 45.4% | RPMI-8226 leukemia 94.5% | OVCAR-8 ovarian 98.8% | OVCAR-5 ovarian 97.5% | OVCAR-4 ovarian 87.9% | IGROV1 ovarian 91.7% | OVCAR-3 ovarian 92.9% | HS 578T breast 72.9% | NCI/ADR-RES ovarian 98.1% | T-47D breast 88.6% | BT-549 breast 91.8% | MDA-MB-435 melanoma 29.9% | SW-620 colon 91.4% | MCF7 breast 69.5% | HCT-116 colon 95.9% | HCC-2998 colon 109% | KM12 colon 88%

N#CC1=C(N)Oc2c(ccc3cccnc23)C1c1ccccc1 (stereo not given)
active: OVCAR-3 ovarian -6.82% | NCI/ADR-RES ovarian -11.2%
inactive: SR leukemia 35.2% | RPMI-8226 leukemia 11.6% | OVCAR-8 ovarian 45.2% | OVCAR-5 ovarian 56.3% | OVCAR-4 ovarian 44.9% | IGROV1 ovarian 42.4% | HS 578T breast 35.6% | T-47D breast 50.4% | BT-549 breast 51.8% | SW-620 colon 29% | MCF7 breast 24.6% | HCT-116 colon 22.2% | HCC-2998 colon 50.4% | KM12 colon 25.2%

O=C(Nc1ccccc1C(F)(F)F)C1=NCCCCN1
inactive: SR leukemia 102% | RPMI-8226 leukemia 99.6% | OVCAR-8 ovarian 99.9% | OVCAR-5 ovarian 94.7% | OVCAR-4 ovarian 99% | SK-OV-3 ovarian 108% | OVCAR-3 ovarian 101% | HS 578T breast 99.8% | NCI/ADR-RES ovarian 103% | T-47D breast 101% | BT-549 breast 105% | MDA-MB-435 melanoma 100% | SW-620 colon 92.9% | MCF7 breast 99.7% | HCT-116 colon 99.5% | HCC-2998 colon 102% | KM12 colon 102%

O=C(CSc1nnc(-c2ccc(Cl)c(Cl)c2)n1-c1ccccc1)Nc1ccc(C(=O)/C=C/c2ccc(Cl)cc2)cc1
active: RPMI-8226 leukemia -11.4% | HCT-116 colon 6.82%
inactive: SR leukemia 76.6% | OVCAR-8 ovarian 87.9% | OVCAR-5 ovarian 96.8% | OVCAR-4 ovarian 94.4% | SK-OV-3 ovarian 87.9% | OVCAR-3 ovarian 95.5% | HS 578T breast 90.7% | NCI/ADR-RES ovarian 95.3% | T-47D breast 81.8% | MDA-MB-435 melanoma 94.3% | SW-620 colon 94.4% | MCF7 breast 68.1% | HCC-2998 colon 110% | KM12 colon 99.3%

O=S(=O)(Nc1ccc(Br)cc1)c1ccc(-c2cnc(C3CC3)o2)cc1
active: OVCAR-3 ovarian -7.12% | HS 578T breast -8.02% | NCI/ADR-RES ovarian -2.19%
inactive: SR leukemia 12.7% | RPMI-8226 leukemia 13.9% | OVCAR-8 ovarian 41.5% | OVCAR-5 ovarian 51% | OVCAR-4 ovarian 67.8% | SK-OV-3 ovarian 35.5% | T-47D breast 18.6% | BT-549 breast 47.1% | SW-620 colon 11.1% | MCF7 breast 16.1% | HCT-116 colon 18.7% | HCC-2998 colon 56.2% | KM12 colon 24.6%

CCCCCCCCCCCCCC[n+]1ccc2c(C)c3c(c(C)c2c1)c1cc(O)ccc1n3CC
active: SR leukemia -52.5% | RPMI-8226 leukemia -51.5% | OVCAR-8 ovarian -43.4% | OVCAR-5 ovarian -60.9% | OVCAR-4 ovarian -59.8% | IGROV1 ovarian -75.6% | OVCAR-3 ovarian -95.3% | HS 578T breast -41.3% | T-47D breast -25.5% | BT-549 breast -74.3% | MDA-MB-435 melanoma -92.6% | SW-620 colon -72.2% | MCF7 breast -70.3% | HCT-116 colon -79.4% | HCC-2998 colon -64.6% | KM12 colon -67.3%
inactive: NCI/ADR-RES ovarian 59.9%

Cc1ccc(C(=O)Nc2ccc(CN3CCN(C)CC3)c(C(F)(F)F)c2)cc1C#Cc1cnc(N)c2ccccc12
inactive: T-47D breast 30.5% | BT-549 breast 51.3%
active: SR leukemia -8.12% | RPMI-8226 leukemia -39.6% | OVCAR-8 ovarian -42.1% | OVCAR-5 ovarian 2.98% | OVCAR-4 ovarian -52% | IGROV1 ovarian -37.6% | OVCAR-3 ovarian -57.7% | HS 578T breast -28.1% | NCI/ADR-RES ovarian -32.8% | MDA-MB-435 melanoma -97% | SW-620 colon -88.4% | MCF7 breast -81.5% | HCT-116 colon -90.5% | HCC-2998 colon -83.5% | KM12 colon -83.1%

COC(=O)c1sc(-c2ccc(C)cc2)cc1O
inactive: SR leukemia 81.9% | RPMI-8226 leukemia 103% | OVCAR-8 ovarian 117% | OVCAR-5 ovarian 112% | OVCAR-4 ovarian 91.5% | SK-OV-3 ovarian 114% | OVCAR-3 ovarian 99.6% | HS 578T breast 101% | NCI/ADR-RES ovarian 99.8% | T-47D breast 102% | BT-549 breast 107% | MDA-MB-435 melanoma 91.9% | SW-620 colon 103% | MCF7 breast 96.4% | HCT-116 colon 96.6% | HCC-2998 colon 94.7% | KM12 colon 95.8%
